D3 antag: D3 dopamine receptor (human) antagonism. P35462. D3R cells, DiscoveRx beta-arrestin luminescence, antagonist mode; stronger effect = lower value. max response, negative = inhibition, %. 360,000 tested, 2.5% active. AID 652054; in the data active = max response below about -50%; inconclusive = no clear call, values can overlap the other calls; note: % is set by controls: 0 for no effect and ±100 for the full control effect
Target sequence (P35462 whole entry, looked up): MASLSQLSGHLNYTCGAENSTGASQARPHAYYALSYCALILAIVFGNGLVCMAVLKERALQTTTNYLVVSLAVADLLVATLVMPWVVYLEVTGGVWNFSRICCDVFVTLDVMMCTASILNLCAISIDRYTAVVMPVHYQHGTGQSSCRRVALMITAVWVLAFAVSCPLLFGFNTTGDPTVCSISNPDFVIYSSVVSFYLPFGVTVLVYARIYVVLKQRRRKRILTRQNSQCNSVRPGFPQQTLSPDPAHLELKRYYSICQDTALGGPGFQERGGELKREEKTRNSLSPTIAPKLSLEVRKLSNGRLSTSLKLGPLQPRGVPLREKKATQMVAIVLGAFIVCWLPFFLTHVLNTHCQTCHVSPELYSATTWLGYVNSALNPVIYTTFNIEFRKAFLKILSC
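Cells plated overnight at 1500 cells/well, then exposed to library compounds with dopamine controls for 90 minutes at 37 degrees C. DiscoveRx reagent added for 30–60 minutes at room temperature; luminescence read, quantitative HTS format.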
D3 ag: activates the human D3 dopamine receptor; 410,000 tested, 0.58% active; AID 652048; P35462; max activation, %; D3R DiscoveRx beta-arrestin cells, luminescence, 90 min; in the data active = max activation above about 30%; note: 0% is about no effect
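Cells at 1500/well, incubated overnight, then treated with pinned compounds (dopamine as control) for 90 min at 37 degrees C. DiscoveRx reagent added for 30 - 60 minutes at room temperature; luminescence read.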
MCF10A rereplic: induces DNA re-replication in MCF 10a normal breast cells. 350,000 tested, 2.9% active. MCF 10A DNA re-replication, Hoechst nuclear intensity, 48 h. Potency, µM (highest dose often 46.1 µM), for inactives: top-dose activity, positive = re-replication, usual class: activators; note: potency is the fitted concentration of half-maximal effect; % of control where 0% means no effect; nearly all actives have a fitted effect of over 50% in size
KB-V1 cytotox: KB-V1 MDR subline cytotoxicity; 400,000 tested, 3.4% active; Potency, µM (highest dose often 46.1 µM), most hits filed as cytotoxic; KB-V1 MDR cells viability, CellTiter-Glo, 72 h; AID 1347076; note: potency is the fitted concentration of half-maximal effect; % is set by controls: 0 for no effect and ±100 for the full control effect; nearly all actives have a fitted effect of over 60% in size
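Cytotoxicity toward P-gp-expressing KB-V1 cells was determined as loss of CellTiter-Glo luminescence after 72 h at 37 degrees C. Compounds were tested in quantitative HTS format across a concentration range, with curves fitted to normalized data.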
KB-3-1 tox: kills parental KB-3-1 adenocarcinoma cells; Potency, µM (highest dose often 46.1 µM), usual class: cytotoxic; 400,000 tested, 1.4% active; AID 1347075; KB-3-1 viability, CellTiter-Glo ATP luminescence, 72 h; note: potency is the fitted concentration of half-maximal effect; % is set by controls: 0 for no effect and ±100 for the full control effect; nearly all actives have a fitted effect of over 60% in size
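Parental KB-3-1 adenocarcinoma cells in phenol-red-free DMEM with 10% FBS were pin-treated with compounds at several concentrations, incubated 72 h at 37 °C, and viability read by CellTiter-Glo luminescence; concentration-effect curves were fitted after normalization.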
SW480 rerep: DNA re-replication induction in SW480 cells; SW480 DNA re-replication, Hoechst DNA content imaging, 48 h; Potency, µM (highest dose often 46.1 µM), for inactives: at the highest dose re-replication activation, hits mostly activators; 340,000 tested, 1.8% active; note: potency is the fitted concentration of half-maximal effect; % of control where 0% means no effect; nearly all actives have a fitted effect of over 55% in size
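SW480 cells exposed to compounds for 48 hr at 37 C, 5% CO2, then Hoechst-stained 40 min. Nuclear DNA content imaged by fluorescence scanning (405 nm excitation, 500-530 nm emission); re-replication scored as increased high-intensity nuclei.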
* marks the source's active call; other numbers are inactive results; i = inactive; ? = inconclusive; nt = no result shown; [ ] = remark or other dose. Sampled rows, rich in hits. Any-hit rate of the full collection: about 8.9%. Unless noted, calls come from the whole dose curve; as a rule, active = well fitted curve in the direction sought with a large enough effect; inconclusive = small, poorly fitted or top-dose-only effect, or another doubt; inactive = no such curve, though single readings can be large; an effect the other way counts as inactive or inconclusive.

SMILES	D3 antag	D3 ag	MCF10A rereplic	KB-V1 cytotox	KB-3-1 tox	SW480 rerep
C=C1C=C(C)n2ncc(C(=O)N(CCc3ccccc3)Cc3ccccc3)c2N1	nt	nt	nt	i	i	nt
Cc1ccc(C(O)c2ncc(-c3ccc4ccccc4c3)[nH]2)cc1 (configuration not stated)	0.0	-15.1	nt	i	i	nt
COc1ccc(CCNC(=O)c2cc3c(=O)n4ccccc4nc3n(CCCN3CCOCC3)c2=N)cc1	-18.5	-4.5	?	i	i	8.2µM*
O=S(=O)(Nc1ccc2c(c1)OCO2)c1ccccc1	0.0	-8.1	1.0%	?	i	-14.6%
O=C(c1ccccc1)N1CCN(c2ncnc3c2cnn3-c2ccccc2)CC1	50.1	-5.6	-6.2%	i	i	-0.7%
COc1cc(-c2nc3nc[nH]n3c2Nc2ccc(C(C)C)cc2)ccc1O	nt	-5.0	nt	nt	nt	nt
COc1ccccc1/C=C/C(=O)c1cc(Br)ccc1OC(=O)c1ccco1	-56.5*	-3.9	10.3µM*	?	?	?
COc1ccc(/C=C/CN2CCCC(CO)(Cc3cccc(Cl)c3)C2)cc1 (configuration not stated)	-59.7*	-17.0	?	i	?	?
COc1cc(OC)c(OC)cc1CN(C)CC1CCCN(CCc2ccccc2F)C1 (configuration not stated)	-51.2*	-3.4	4.4%	?	i	0.2%
Cn1c(SCc2ccc(Cl)cc2)nc(C(F)(F)F)cc1=O	21.5	15.6	20.1%	16.4µM*	?	-3.4%
CC(=O)c1sc2c(c1C)c(=O)n(-c1ccc(Cl)cc1)c(=O)n2Cc1cc(=O)n2cc(Cl)ccc2n1	nt	11.1	nt	i	i	nt
CCn1c(C)nc2cc(-c3nnc(-c4c(-c5ccccc5)noc4C)o3)ccc21	87.0	41.1*	?	?	?	-8.8%
CC(C)Oc1ccc(CNC(=O)c2ccc(CS(=O)c3cccc(Cl)c3)o2)cc1 (configuration not stated)	nt	11.5	nt	nt	nt	nt
O=C(O)Cn1nnc(-c2ccc(OCc3cccc(C(F)(F)F)c3)cc2)n1	nt	1.1	nt	i	i	nt
Cc1ccc(C)c(N2CCN(C(=O)C3CCCN(c4ncnc5c4nc4n5CCCCC4)C3)CC2)c1 (configuration not stated)	59.5	31.5*	20.6µM*	?	?	26.4%
CCc1nc2c(OCc3cc(Cl)cc(Cl)c3)cccn2c1N(C)C(=O)CC(C)C	-65.5*	-15.6	nt	i	i	nt
N#CC(c1ccccc1)C1CCN(Cc2ccccc2)CC1 (configuration not stated)	-28.8	-18.4	12.7%	20.6µM*	i	-1.0%
CCOc1ccc(C2=CC(c3cccc(Br)c3)n3c(nc4ccccc43)N2)cc1Cl (configuration not stated)	nt	-26.0	nt	?	i	nt
COc1ccc(C2=NN(C(C)=O)C(c3cn(-c4ccccc4)nc3-c3cccs3)C2)cc1 (configuration not stated)	nt	-1.5	nt	i	i	nt
CC(=O)c1cccc(NC(=O)COc2ccccc2)c1	?	1.6	8.3%	i	i	-9.9%
COc1ccc(C(=O)[C@H]2[C@H]3C(=O)N(c4ccccc4)C(=O)[C@H]3C3C=CC=NN32)cc1 (some centres not stated)	-10.9	67.6*	-18.6%	i	i	?
CC(C)(Oc1ccc(Cl)cc1)C(=O)NCC(c1ccco1)N1CCCCC1 (configuration not stated)	-12.7	-25.1	?	?	i	6.1%
CSc1ccc(/C=c2\s/c(=C\C(=O)C(C)(C)C)n(CC(=O)NCCC3=CCCCC3)c2=O)cc1	3.7	5.8	?	i	i	2.5%
Cc1onc(-c2ccccc2)c1C(=O)Nc1ncc([N+](=O)[O-])s1	8.0	12.3	?	23.1µM*	?	13.7%
OCCN1CCN(C(c2ccccc2Cl)c2sc3nc(-c4ccco4)nn3c2O)CC1 (configuration not stated)	nt	-13.5	nt	i	i	nt
SMILES	D3 antag	D3 ag	MCF10A rereplic	KB-V1 cytotox	KB-3-1 tox	SW480 rerep
C=CCn1c(-c2ccccc2)nc(=S)c2c1CCCC2	?	-11.7	-1.5%	i	i	-144.1%
NC(N)=Nc1ccc(/C=C2\C=Cc3ccccc32)cc1	nt	nt	nt	i	i	nt
CCc1ccccc1Oc1nc(NCc2ccccc2)nc2ccsc12	-51.7*	-5.2	nt	?	?	nt
COc1c(OC(C)=O)ccc(/C=C/c2ccc3cccc(OCc4ccccc4)c3n2)c1[N+](=O)[O-]	19.3	-2.8	7.2%	?	16.4µM*	-1.7%
Cc1cccc(N/C(N)=N/c2nc(C)c(Cc3ccccc3)c(=O)[nH]2)c1	4.0	5.3	18.5%	i	20.6µM*	-1.0%
COc1ccccc1-c1cc(C(F)(F)F)nc(S(=O)(=O)CCCC(=O)NC(C)C)n1	-67.4*	-0.5	6.31µM*	?	?	2.91µM*
N#C/C(=C\c1cn(CCOc2ccccc2)c2ccccc12)C(=O)NCc1cccs1	-4.6	9.6	?	?	i	16.4µM*
CCOc1cc2c(cc1OCC)C(CC(=O)OC)N(C(=O)Nc1cc(C)cc(C)c1)CC2 (configuration not stated)	nt	-2.3	nt	nt	nt	nt
COC(=O)C1=C(Nc2ccc(C)cc2)C=C(C)C(C(=O)OC)C1c1cccc(OC)c1 (configuration not stated)	-28.2	-29.2	?	i	?	23.1µM*
O=C(Cc1ccc(N2CCNC2=O)cc1)N1CCCC(Nc2cccc(F)c2)C1 (configuration not stated)	1.2	-0.9	3.66µM*	?	4.11µM*	?
CCC(C)NC(=O)CSc1nnc(-c2ccc(C)cc2)c(-c2ccc(C)cc2)n1 (configuration not stated)	nt	-0.3	nt	i	i	nt
Cc1ccc(C)c(OCCOCCn2c(-c3ccc(Br)cc3)nc3ccccc3c2=O)c1C	nt	-5.9	nt	i	i	nt
COC(=O)c1sccc1NC(=O)CSc1ccccc1NS(=O)(=O)c1ccc(Cl)cc1	-59.3*	2.4	19.1%	?	i	-1.0%
Cn1c(NCCCCO)nc2c1c(=O)n(Cc1ccc(Cl)cc1)c(=O)n2C	nt	4.4	nt	i	i	nt
COc1ccc2nc(NC(=O)c3ccc(NC(=O)C4CCCO4)cc3)sc2c1 (configuration not stated)	79.8	0.2	20.6µM*	i	7.31µM*	?
Cc1cc(-n2cccn2)ccc1CN1CCN(C2CCCC2)C(CCO)C1 (configuration not stated)	-70.2*	-22.4	?	i	i	-8.5%[1.84 µM]
Cc1ccc(-n2c(SCC(=O)N/N=C/c3c(C)nn(-c4ccccc4)c3C)nc3ccccc3c2=O)cc1	-25.7	-1.4	18.3%	i	i	-2.9%
O=c1cc(N2CCCCC2)c(-c2ccccc2)nn1Cc1c(Cl)cccc1Cl	-68.6*	-4.3	20.6µM*	?	?	19.1%
CC(Oc1ccccc1)C(=O)N[C@@H]1C(=O)N2C(C(=O)O)C(C)(C)S[C@H]12 (some centres not stated)	nt	nt	nt	i	i	nt
O=C(NCc1ccccc1)C1Cc2c(-c3ccc4c(c3)OCO4)ccnc2O1 (configuration not stated)	-20.3	-9.9	nt	1.16µM*	0.82µM*	nt
O=C(c1cccc(N2CCNC2=O)c1)N1CCCC(Nc2cccc(F)c2)C1 (configuration not stated)	1.3	3.1	?	i	i	-3.1%
Brc1ccc(Oc2ncc(CN3CCN(c4ccccc4)CC3)s2)cc1	-59.5*	32.7*	27.1%	i	?	16.0%
O=C(c1cccc(C(=O)N2CCN(c3ncccn3)CC2)c1)N1CCN(c2ncccn2)CC1	53.4	7.4	-0.6%	i	i	-8.4%

Source: PubChem
